Experimental data taken from PubChem BioAssay.
Active and inactive are the calls of the source. No rule for the calls is given here.

Experiment: P. aeruginosa biofilm formation inhibitors, primary screen, PAO1 strain, BacTiter-Glo luminescence, LB-PBS (AID 1144)
Details: 12 h, higher = more signal

z-score, inactive:
C=CC[C@H](OC(=O)Nc1ccc(SC)cc1)c1ccc(O)c2ccccc12 -0.921, O=C1O[C@@H](c2ccccc2)[C@@H](c2ccccc2)N2[C@@H](c3ccc(OCCO)cc3)[C@]3(C(=O)Nc4ccc(C#CC5=CCCCC5)cc43)[C@@H](C(=O)NC[C@H](O)c3ccccc3)[C@H]12 -0.209, O=C1O[C@H](c2ccccc2)[C@H](c2ccccc2)N2[C@H]1[C@@H](C(=O)O)[C@]1(C(=O)Nc3ccc(C#CCCO)cc31)[C@H]2c1ccccc1OCCO -0.352, CC(C)c1ccc(NN2C(C(O)c3ccc(C#N)cc3)C=CC3C(=O)N(c4ccccc4)C(=O)C32)cc1 (stereo not given) -0.803, C[N+](C)(C)CCCC[C@@H]1NC(=O)[C@@H]2C[C@H](C(=O)NCCCCCCN)[C@H](c3cccc(OCCO)c3)N2C1=O 0.32, CC(C)[Si]1(C(C)C)OCc2cc(C3CC3)nc(-c3ccc(Oc4ccccc4)cc3)c21 -0.823, COCCOC(=O)N1C(=O)[C@@]2(c3cc(C#CC4(O)CCCCCC4)ccc31)[C@H](c1ccc(O)cc1)N1[C@H](c3ccccc3)[C@H](c3ccccc3)OC(=O)[C@H]1[C@@H]2C(=O)N1CCN(c2ncccn2)CC1 -0.127, COC(=O)c1c(CC[C@@H](CO)NC(=O)N[C@@H](C)Cn2cc(-c3ccccn3)nn2)oc(C(C)=O)c1C(=O)OC -0.243, CCOC(=O)[C@@H]1CCCCN1C(=O)C(=O)OC 0.594, CN(C)c1ccc(C(O)C2C=CC3C(=O)NC(=O)C3N2Nc2ccccn2)cc1 (stereo not given) 0.161, CC#CCO[Si](C#Cc1ccccc1)(C(C)C)C(C)C 0.687, CC(=O)N1CC2(CC2)CC1c1ccccc1 (stereo not given) 0.108, COCCOC(=O)N1C(=O)[C@@]2(c3cc(C#CCC(C(=O)OC)C(=O)OC)ccc31)[C@H](c1ccc(OCCO)cc1)N1[C@H](c3ccccc3)[C@H](c3ccccc3)OC(=O)[C@H]1[C@@H]2C(=O)N1CCc2cc(OC)c(OC)cc2C1 -0.119, C=CCC(OC(C)=O)[C@@H]1[C@@H](N(Cc2cccc3ccccc23)C(=O)Cc2ccc(F)cc2)c2cc(OCCCO)ccc2N1C(=O)c1ccc2ccccc2c1 (stereo not given in full) -1.04, CN1C2C=C(CCCO)C(C3C(=O)N(C(N)=O)C(=O)C32)C1C1CC1 (stereo not given) 0.57, CCCN1C(=O)[C@]2(Cc3ccccc31)N=C(c1ccc(OCCCO)cc1)O[C@@H]2c1ccccc1 -2.3, NCCCCCNC(=O)[C@@H]1C[C@@H]2C(=O)N[C@@H](CCCCN)C(=O)N2[C@@H]1c1ccc(O)cc1 -0.148, Cc1ccc(C(C)CC(O)C2C=CC3C(=O)N(c4ccccc4)C(=O)C3N2Nc2ccccc2)o1 (stereo not given) -0.443, CCCNC(=O)[C@@H]1c2ccccc2C(=O)N(Cc2ccc(OC(F)(F)F)cc2)[C@H]1c1ccc(CO)cc1 0.256, CC(C)C(CO)N1C(=O)[C@@H]2[C@H]3C(=O)OCC=C[C@H]3OC23C=CCN(c2ccc(Cl)cc2)C(=O)[C@@H]13 (stereo not given in full) 2.84, CC(C)c1ccc(NN2C(C(O)c3ccc(F)cc3)C=CC3C(=O)N(c4ccccc4)C(=O)C32)cc1 (stereo not given) -1.63, OCCCC1=CC(c2ccc(CN3CCCC3)cc2)N(Cc2cc3c(cc2Br)OCO3)CC1 (stereo not given) -0.808, COc1cc2c(cc1O)C(c1cccs1)N(Cc1cc3c(cc1Br)OCO3)CC2 (stereo not given) 0.582, CCCNC(=O)[C@@]1(Sc2ccc(C)cc2)CC(=O)N(C2Cc3ccccc3C2)[C@@H]1c1ccc(CO)cc1I 0.594, CC(C)=C1C(=O)C(c2ccccc2)=C2CN3C(=O)N(CCc4ccccc4)C(=O)[C@]3(Cc3ccc(C(F)(F)F)cc3)[C@H]21 0.408, COc1cccc(C)c1NC(=O)O[C@H]1[C@H](OC(=O)Nc2ccccc2-c2ccccc2)[C@H](OC(=O)Nc2ccccc2-c2ccccc2)[C@@H](OC)O[C@@H]1CO 1.14, COCCCNC(=O)[C@@]1(CCC(=O)OC(C)(C)C)N=C(c2ccc(OCCCO)cc2)O[C@H]1c1ccccc1N=[N+]=[N-] 0.199, COc1cc2c(cc1O)C(c1ccc(CN3CCCC3)cc1)N(Cc1cc3c(cc1Br)OCO3)CC2 (stereo not given) -0.587, CCCC[C@@H](O)C1=C(COC)C[C@H]2C(=O)N(C)C(=O)[C@H]2[C@H]1CO -1.55, COC(=O)C(CC#Cc1ccc2c(c1)[C@]1(C(=O)N2)[C@H](c2ccc(O)cc2)N2[C@H](c3ccccc3)[C@H](c3ccccc3)OC(=O)[C@H]2[C@@H]1C(=O)NC[C@H](O)c1ccccc1)C(=O)OC 0.221, COC(=O)C1=CC(CCCO)=CC(c2ccc(CN3CCCC3)cc2)N(Cc2cccc(OC(F)(F)F)c2)C=C1C(=O)OC (stereo not given) 1.23, NC(=O)NCC#Cc1ccc2c(c1)[C@]1(C(=O)N2)[C@H](c2ccccc2OCCO)N2[C@H](c3ccccc3)[C@H](c3ccccc3)OC(=O)[C@H]2[C@@H]1C(=O)O -1.19, COC(=O)[C@@H]1N=C(c2ccc(OCCCO)cc2)O[C@@H]1c1ccccc1 -1.06, C=CCC(OC(C)=O)[C@@H]1[C@@H](N(Cc2cccc3ccccc23)C(=O)Cc2ccc(OC)cc2)c2cc(OCCCO)ccc2N1C(=O)c1ccc(-c2ccccc2)cc1 (stereo not given in full) 1.16, CC(C)[Si]1(C(C)C)OCc2cc(-c3ccc(-c4ccc(Cl)c(Cl)c4)o3)nc(-c3ccccc3)c21 -0.543
